This note sets out measurements from PubChem BioAssay.

Several values for one entry are separate records, joined by “and”; a condition that tells them apart may be missing. Equal values may be shown once. Activity calls are given as the source filed them. Unless noted, the rule behind the calls is not given here.

A short description of assay [1]: compounds altering circadian rhythm period length – cell-based, LOPAC library, luminescence reporter (AID 2774).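 Note: values are relative to mean of DMSO wells on each plate.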 To be noted: circadian reporter cells, at 7 µM, actives lie on both sides.
Assay [2] in a line: compounds altering viability of human ES cells (AID 493140).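 Note: cells exposed to compounds for four days before counting.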 The following applies: human embryonic stem cell survival screen; stronger effect = higher value.
In assay [3] the test system is Hepatitis C virus NS3 helicase. Kind of assay: blockers of NS3h binding to ssDNA – biochemical, fluorescence polarization, LOPAC1280 library, primary screen (AID 687035; in the data active = inhibition above about 37%). To be noted: Purified HCV NS3 helicase, Cy5-dT15 ssDNA binding fluorescence polarization; stronger effect = higher value; concentration not given here. For orientation: In fluorescence polarisation assays a small probe gives low polarisation when free and higher when bound to something large.

The nature of assay [4]: compounds altering Cy5-DNA-NS3h complex signal – biochemical, LOPAC1280, artefact control for HCV NS3 helicase inhibitor project (AID 687037). The following applies: Cy5-DNA-NS3h complex fluorescence interference counterscreen. For orientation: A counterscreen serves to expose hits that act by an unwanted route or on another target.
Assay [5] can be described thus: signal quenchers or enhancers, Cy5 substrate/SSB – biochemical, NIH Clinical Collection, E. coli SSB, artefact control for HCV NS3 helicase inhibitor project (AID 743268). The following applies: Cy5-oligo bound E. coli SSB, fluorescence interference.
For assay [6], the system named is Hepatitis C virus NS3 helicase. In words: blockers of NS3h binding to DNA – biochemical, fluorescence polarization, NIH Clinical Collection, primary screen (AID 743270). The following applies: NS3 helicase binding to Cy5-dT15 DNA, stronger effect = higher value, concentration not given here.
Assay [7] addresses Single-stranded DNA-binding protein (Escherichia coli (strain K12)) (UniProt P0AGE0). Kind of assay: SSB-ssDNA binding inhibitors – biochemical, fluorescence polarization, NIH Clinical Collection, counter-screen for HCV NS3 helicase inhibitor project (AID 743271; in the data active = inhibition above about 28%). To be noted: E. coli SSB-DNA binding, stronger effect = higher value, concentration not given here.
Assay [8] in a line: compounds distorting NS3 helicase fluorescence signal – biochemical, NIH Clinical Collection, artefact control for HCV NS3 helicase inhibitor project (AID 743272).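 Note: HCV NS3 helicase with a Cy5 labelled single stranded DNA probe.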 To be noted: fluorescence interference counterscreen, HCV NS3 helicase assay; stronger effect = lower value.
Assay [9] concerns Neuropilin-2 / VEGF-C interaction (human). In words: small molecules blocking Neuropilin-2/VEGF-C interaction – biochemical, microplate binding format, z-score (AID 743281). To be noted: microplate NRP2/VEGF-C binding assay; stronger effect = lower value.
Assay [10] can be described thus: Wnt pathway potentiators raising nuclear beta-catenin – imaging, WNT3A-conditioned medium, mouse C2C12, NPC library, primary screen (AID 1117326; in the data active = nuclear beta-catenin stimulation mostly above about 4.2%, no sharp cut-off; inactive = mostly below about 10%). To be noted: stronger effect = higher value.
Assay [11] in a line: P. berghei load reduction in hepatocytes – cell-based, HepG2, luciferase luminescence, HepG2 viability, primary screen (AID 624349; in the data active = parasite load remaining mostly below about 12%, no sharp cut-off; inactive = mostly above about 10%;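 note: 100% = mean of DMSO negative control wells on the same plate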). To be noted: P. berghei liver stage in HepG2, luciferase luminescence, concentration not given here; parasite load remaining: stronger effect = lower value; viability: measured here: HepG2 viability without parasites.

A word on the inhibition: it is the relative decrease from the control value, in per cent. One may read the viability as a read-out of living cells in per cent, often relative to untreated cells.

With `COc1cc2nc(N3CCN(C(=O)C4CCCO4)CC3)nc(N)c2cc1OC` (centres undefined), in [1], the period change was 0.02 h (inactive). Moreover, the survival in [2] is 3.75 (inactive). Besides, the inhibition in [3] was -3% (inactive); in [6], 0.4% (inactive) and -6.82% (inactive); in [7] it was -3.18% (inactive) and 1.05% (inactive). The fluorescence ratio (interference) in assay [4] is 1 (inactive). Also, the fluorescence ratio is 0.99 (inactive) and 1.03 (inactive) in assay [5]; 0.95 (inactive) and 1.02 (inactive) in assay [8]. Moreover, in [9], the z-score was -0.533 (inactive). Further, the nuclear beta-catenin stimulation in assay [10] (at 10 µM) was 0.8% (inactive); in [10] (stimulation, at 2 µM) it was 1.4%.
For the molecule `C[C@@](Cc1ccc(O)c(O)c1)(NN)C(=O)O`, in [1], the period change was 0.03 h (inactive). In assay [11], the parasite load remaining was 47.3% (inactive) and the viability is 129%. Further, in [10] (at 10 µM), the nuclear beta-catenin stimulation is -1.9% (inactive). Besides, in assay [10] (stimulation, at 2 µM), the nuclear beta-catenin stimulation was -0.3%.
As to `NCCS(=O)(=O)O`, in [1], the period change was -0.23 h (inactive). Also, the parasite load remaining in assay [11] is 52.5% (inactive). Further, the viability in assay [11] was 97.6%. Also, the inhibition in [3] was -4% (inactive). The fluorescence ratio (interference) in [4] was 0.9 (inactive). The nuclear beta-catenin stimulation in assay [10] (at 10 µM) was 5.3% (inactive); in assay [10] (stimulation, at 2 µM), 2.5%.
In the case of `O=C(CCNNC(=O)c1ccncc1)NCc1ccccc1`, the period change in [1] was -0.045 h (inactive). In addition, the survival in assay [2] is 17.5 (inactive). The results for the inhibition in assay [3], in assay [6] and in assay [7] were -4% (inactive), 0.66% (inactive) and -1.97% (inactive), respectively. Besides, the fluorescence ratio (interference) in [4] is 1 (inactive). In addition, the fluorescence ratio is 1.01 (inactive) in assay [5] and 0.97 (inactive) in assay [8]. In assay [9], the z-score is -0.136 (inactive). Moreover, the nuclear beta-catenin stimulation in assay [10] (at 10 µM) was -1% (inactive); in assay [10] (stimulation, at 2 µM), 0.1%.
Take `C[C@]12C[C@H](O)[C@H]3[C@@H](CCC4=CC(=O)CC[C@@]43C)[C@@H]1CC[C@@H]2C(=O)CO`: the period change in assay [1] is -0.34 h (inactive). Further, the survival in [2] is 6.08 (inactive). Besides, the inhibition in assay [3] is 0% (inactive); in [6] it was -1.97% (inactive); in assay [7] it was 1.97% (inactive). Further, the fluorescence ratio (interference) in assay [4] was 1 (inactive). The fluorescence ratio was 1.01 (inactive) in assay [5] and 0.99 (inactive) in assay [8]. Besides, the nuclear beta-catenin stimulation in assay [10] (at 10 µM) was 0% (inactive); in assay [10] (stimulation, at 2 µM), -1.4%.
As to `CN1CCC(=C2c3ccccc3C=Cc3ccccc32)CC1`, the period change in [1] is 0.015 h (inactive). In [2], the survival was 13.7 (inactive). The inhibition in assay [3] is -1% (inactive); in assay [6], -2.84% (inactive); in assay [7], -0.39% (inactive). For the same molecule, the fluorescence ratio (interference) in assay [4] is 1 (inactive). Further, the figures for the fluorescence ratio in [5] and in assay [8] were 0.97 (inactive) and 0.96 (inactive), respectively. Further, the z-score in [9] is -0.162 (inactive). Besides, the nuclear beta-catenin stimulation in assay [10] (at 10 µM) was 3.3% (inactive); in assay [10] (stimulation, at 2 µM), 1.3%.
Regarding `Nc1ccn([C@H]2CC[C@@H](CO)O2)c(=O)n1`, in assay [1], the period change is -0.095 h (inactive). Further, the survival in assay [2] is 9 (inactive). Further, the parasite load remaining in assay [11] was 89% (inactive) and 87.9% (inactive) and 17.9% (inactive). Moreover, the viability in assay [11] is 73.7% and 72.5%. The inhibition in assay [3] is 0% (inactive); in assay [6] it was 2.77% (inactive); in [7], -1.64% (inactive). For the same molecule, the fluorescence ratio (interference) in [4] is 1 (inactive). Further, the fluorescence ratio in assay [5] is 1.05 (inactive); in assay [8], 1.02 (inactive). In addition, in [9], the z-score was 0.496 (inactive). Moreover, the nuclear beta-catenin stimulation in [10] (at 10 µM) is -1% (inactive); in assay [10] (stimulation, at 2 µM), -1.5%.
Take `Cc1nc2n(c(=O)c1CCN1CCC(c3noc4cc(F)ccc34)CC1)CCCC2`: in assay [1], the period change is 0.015 h (inactive). In addition, the survival in [2] was 5 (inactive). Besides, the parasite load remaining in [11] was 83.8% (inactive) and 28.6% (inactive) and 49.1% (inactive). In [11], the viability is 76.9% and 60.3% and 97.5%. Besides, the fluorescence ratio is 1.05 (inactive) in [5] and 1.02 (inactive) in assay [8]. Moreover, the inhibition in assay [6] was 3.56% (inactive); in [7], 2.21% (inactive). For the same molecule, the z-score in assay [9] is -1.5 (inactive). For the same molecule, the nuclear beta-catenin stimulation is 4.2% (inactive) in assay [10] (at 10 µM) and 4.4% in assay [10] (stimulation, at 2 µM).
